HT1080 IDH1KD tx – HT-1080 IDH1 knockdown cell toxicity (counter line); HT-1080 IDH1 knockdown viability, ATP luminescence, 48 h; 2% of 360,000 active; AID 686971; Potency, µM (series often up to 46.1 µM), hits mostly cytotoxic
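IDH1KD HT-1080 cells, 750/well, RPMI + 5% FBS; compound pinned after 2 h settling; 48 h, 37 °C; CellTiter-Glo luminescence; % activity normalised to DMSO and no-cell wells; curves fitted, classed by r2 and efficacy.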
HT1080NT lethal – kills 2HG-producing HT-1080-NT fibrosarcoma cells; HT-1080-NT fibrosarcoma viability, CellTiter-Glo ATP luminescence, 48 h; Potency, µM (doses to about 46.1 µM), most hits filed as cytotoxic; 1.6% of 360,000 active;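 note: NT is the 2HG producing partner of a matched IDH1 knockdown line; nearly all actives have a fitted effect of over 55% in size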
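HT-1080-NT; 750 cells/well; 5% FBS RPMI; 48 h compound, 37 degrees C; CellTiter-Glo luminescence; curve fitting and curve-class assignment.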
DT40 TDP1 no CPT – qHTS for Inhibitors of human tyrosyl-DNA phosphodiesterase 1 (TDP1): qHTS in cells in absence of CPT; DT40 Tdp1-/- hTDP1 cells, no CPT, ATP luminescence, 48 h; Potency, µM (doses to about 46.2 µM), hits mostly inhibitors; 15% of 420,000 active; note: nearly all actives have a fitted effect of over 55% in size
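DT40 Tdp1-/-;hTDP1 cells, no CPT (DMSO vehicle only), 400 cells/well; compounds pin-transferred; ≥48 hr, 37 °C; CellTiter-Glo 30 min RT dark, luminescence read.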
KB-V1 cytotox – kills drug-selected multidrug resistant KB-V1 cells | KB-V1 MDR cells viability, CellTiter-Glo, 72 h | AID 1347076 | 3.4% of 400,000 active | Potency, µM (titrated, usually from 46.1 µM), actives largely listed as cytotoxic; note: nearly all actives have a fitted effect of over 60% in size
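Cytotoxicity via CellTiter-Glo luminescence after 72 h compound exposure at 37 degrees C. Cells: drug-selected KB-V1 line, DMEM phenol-red free plus 10% FBS. Compounds tested at multiple concentrations; normalized data fitted to concentration-effect curves.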
TDP1 cell CPT – DT40-hTDP1 cell growth loss with CPT; chicken DT40 Tdp1-/-;hTDP1 cells + 20 nM CPT, ATP luminescence, 48 h; Potency, µM (top dose mostly 46.2 µM), hits mostly inhibitors; 12% of 420,000 active; note: nearly all actives have a fitted effect of over 55% in size
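Chicken DT40 Tdp1-/- cells complemented with human TDP1, 400 cells/well, exposed to compounds plus 20 nM camptothecin for at least 48 h at 37 C; viability read as ATP content by CellTiter-Glo luminescence.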
KB-3-1 cytotox – kills parental KB-3-1 adenocarcinoma cells; KB-3-1 viability, CellTiter-Glo ATP luminescence, 72 h; Potency, µM (top dose mostly 46.1 µM), most hits filed as cytotoxic; 1.4% of 400,000 active; note: nearly all actives have a fitted effect of over 60% in size
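Parental KB-3-1 adenocarcinoma cells in phenol-red-free DMEM with 10% FBS were pin-treated with compounds at several concentrations, incubated 72 h at 37 °C, and viability read by CellTiter-Glo luminescence; concentration-effect curves were fitted after normalization.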
Large screens that a line does not name were inactive. This is a sample that favours compounds with a hit; in the whole collection about 19% have one here. Calls come from the whole dose curve; as a rule, active = well fitted curve in the direction sought with a large enough effect; inconclusive = small, poorly fitted or top-dose-only effect, or another doubt; inactive = no such curve, though single readings can be large; an effect the other way counts as inactive or inconclusive.

CCCCCCC[n+]1ccc(/C=C/c2c(C)[nH]c3ccccc23)cc1	DT40 TDP1 no CPT 0.32µM, TDP1 cell CPT 0.32µM, KB-3-1 cytotox 0.65µM (no result: HT1080 IDH1KD tx, HT1080NT lethal)
Cc1cc(=O)n2[nH]c(C)c(-c3ccccc3)c2n1	DT40 TDP1 no CPT inconclusive, KB-V1 cytotox inconclusive
O=C(CN1CCN(C(=O)c2ccco2)CC1)Nc1cccc(S(=O)(=O)N2CCCC2)c1	none
COc1ccccc1NC(CC(=O)c1ccccc1)C(=O)OCC(=O)c1ccc(C)c(C)c1 (stereo not drawn)	DT40 TDP1 no CPT 16µM, TDP1 cell CPT 10µM
CC(C)c1cc(C(=O)NCc2ccc(F)cc2)no1	none (no result: HT1080 IDH1KD tx, HT1080NT lethal, KB-V1 cytotox, KB-3-1 cytotox)
Cc1ccc(-n2ncc(C(=O)NCc3ccc4c(c3)OCO4)c2C2CCN(C(=O)OC(C)(C)C)CC2)cc1C	DT40 TDP1 no CPT inconclusive, TDP1 cell CPT 23µM (no result: HT1080 IDH1KD tx, HT1080NT lethal)
CCCC(=O)N1CCN(c2ccc(NC(=O)c3ccco3)cc2)CC1	none
Cc1cc(C)cc(-n2ncc3c2CCCC3NC(=O)c2ccccc2N2CCOCC2)c1 (stereo not drawn)	HT1080 IDH1KD tx 16µM, HT1080NT lethal inconclusive, DT40 TDP1 no CPT 16µM, KB-V1 cytotox inconclusive, TDP1 cell CPT inconclusive, KB-3-1 cytotox inconclusive
COc1cc(OC)c(OC)cc1/C=C1/Cc2ccccc2C1=O	none
O=C(CN1CCN(c2ccccc2O)CC1)Nc1ccc(S(=O)(=O)N2CCCCCC2)cc1	DT40 TDP1 no CPT inconclusive, TDP1 cell CPT inconclusive
CCCNC(=O)NNC(=O)c1cc(-c2ccc3c(c2)OCO3)nc2ccccc12	DT40 TDP1 no CPT inconclusive, TDP1 cell CPT inconclusive
N#C/C(=C\c1ccc(N2CCOCC2)o1)C(=O)Nc1ccc(O)cc1	DT40 TDP1 no CPT 29.1µM, TDP1 cell CPT inconclusive
CCOc1ccc(S(=O)(=O)N2CCC(C(=O)NCc3ccccn3)CC2)cc1C	none
Cc1cccc(-n2c(SCc3nc(-c4ccccc4C)no3)nnc2-c2ccccc2)c1	DT40 TDP1 no CPT inconclusive (no result: HT1080 IDH1KD tx, HT1080NT lethal)
O=C(Cn1ncc2c(=O)oc3ccccc3c21)NCc1ccc(Cl)cc1	none (no result: HT1080 IDH1KD tx, HT1080NT lethal)
Cc1ccccc1NC(=S)N(C)Cc1cccs1	KB-V1 cytotox inconclusive
CC1CCCCC1NC(=O)CSc1nnc(C(F)(F)F)n1C (stereo not drawn)	none
Cc1ccc(S(=O)(=O)CC(CN2CCCCC2)N2CCCCC2)cc1 (stereo not drawn)	HT1080 IDH1KD tx 18.4µM, HT1080NT lethal 18.4µM, DT40 TDP1 no CPT 13µM, TDP1 cell CPT inconclusive, KB-3-1 cytotox inconclusive
COc1cccc(-c2sc3ccccc3c2-c2ccc(OCCN(C)C)cc2)c1	HT1080 IDH1KD tx 16.4µM, HT1080NT lethal inconclusive, DT40 TDP1 no CPT 18.4µM, KB-V1 cytotox inconclusive, TDP1 cell CPT inconclusive, KB-3-1 cytotox inconclusive
O=C1CSc2nc3ccccc3n21	KB-V1 cytotox inconclusive
COc1cccc(-c2sc3ccc(OC)cc3c2-c2ccc(C(N)=O)cc2)c1	HT1080NT lethal inconclusive, TDP1 cell CPT inconclusive
COC(=O)CSc1[nH]c2ccccc2c1[N+](=O)[O-]	TDP1 cell CPT 18.4µM
CC(C)OC(=O)CN1CCN(C2c3ccccc3-c3ccccc32)CC1	DT40 TDP1 no CPT 29.1µM, TDP1 cell CPT inconclusive
COc1ccc(OC)c(NC(=O)C2(C)CCN2Cc2ccsc2)c1 (stereo not drawn)	DT40 TDP1 no CPT 12µM, TDP1 cell CPT 16µM
CCOc1ccc2c(c1)[N+](C)(C)C(C)(C)C=C2C	DT40 TDP1 no CPT 15µM, TDP1 cell CPT 5.8µM, KB-3-1 cytotox 8.2µM
CC(C)c1ccccc1NC(=O)Nc1nc(C(N)Cc2ccc(C(F)(F)F)cc2)cs1 (stereo not drawn)	HT1080 IDH1KD tx inconclusive, HT1080NT lethal 5.8µM, DT40 TDP1 no CPT 23µM, KB-V1 cytotox inconclusive, TDP1 cell CPT 13µM, KB-3-1 cytotox inconclusive
O=C(CSc1nnnn1C1CC2CCC1C2)Nc1ccnc2ccccc12 (stereo not drawn)	DT40 TDP1 no CPT 0.16µM, KB-V1 cytotox inconclusive, TDP1 cell CPT 0.16µM
CN(C)CCNc1nc2sc3c(c2c(=O)n1CCc1ccccc1)CCCCC3	HT1080 IDH1KD tx inconclusive, DT40 TDP1 no CPT 10.3µM, KB-V1 cytotox 20.6µM, TDP1 cell CPT 20.6µM
CC(C)CC1=C/C(=C/c2ccc(-c3ccccc3)o2)C(=O)O1	DT40 TDP1 no CPT 16µM, TDP1 cell CPT inconclusive
Cc1cc(=O)c2ccccc2n1Cc1ccccc1	HT1080 IDH1KD tx inconclusive, DT40 TDP1 no CPT 16.4µM, KB-V1 cytotox inconclusive, TDP1 cell CPT inconclusive
Cc1sc(NC(=O)CN2CCOCC2)nc1-c1ccc2c(c1)CCN2S(=O)(=O)c1ccccc1	HT1080 IDH1KD tx inconclusive, HT1080NT lethal inconclusive, DT40 TDP1 no CPT 9.2µM, KB-V1 cytotox 4.1µM, TDP1 cell CPT 21µM, KB-3-1 cytotox inconclusive
C[C@H](CO)N1C[C@H](C)[C@H](CN(C)Cc2cncnc2)Oc2ncc(C#CC3(O)CCCC3)cc2C1=O	none
COc1cccc(-c2sc3ccccc3c2-c2ccc(OCCN3CCCC3)cc2)c1	HT1080 IDH1KD tx inconclusive, HT1080NT lethal inconclusive, DT40 TDP1 no CPT 8.2µM, KB-V1 cytotox inconclusive, TDP1 cell CPT 9.2µM, KB-3-1 cytotox inconclusive
CC(C)C(=O)N1CCN(c2ccc(NC(=O)c3ccc([N+](=O)[O-])o3)cc2)CC1	HT1080 IDH1KD tx 7.3µM, HT1080NT lethal 12µM, DT40 TDP1 no CPT 12µM, KB-V1 cytotox inconclusive, TDP1 cell CPT 2.1µM, KB-3-1 cytotox inconclusive
CC(C)N1CCC1(C)C(=O)Nc1ccccc1OC(F)F (stereo not drawn)	HT1080 IDH1KD tx inconclusive, HT1080NT lethal inconclusive, DT40 TDP1 no CPT inconclusive, KB-3-1 cytotox inconclusive
C=CCC[C@@H](Cc1ccc(F)cc1)C(=O)OC[C@H]1CCCN1C(=O)[C@@H](CC=C)CC(=O)N[C@H](CO)Cc1ccccc1	DT40 TDP1 no CPT inconclusive, TDP1 cell CPT inconclusive
CCOC(=O)c1cc(-c2cccc(O)c2)oc1C	HT1080 IDH1KD tx inconclusive, DT40 TDP1 no CPT inconclusive, TDP1 cell CPT inconclusive
CCOC(=O)Nc1sc(C)nc1-c1ccccc1	KB-V1 cytotox inconclusive
O=C(NCC(O)c1nc2ccccc2[nH]1)c1cc([N+](=O)[O-])ccc1F (stereo not drawn)	DT40 TDP1 no CPT inconclusive, TDP1 cell CPT inconclusive

Screening results as filed in PubChem.
